In PubChem BioAssay (EPA / NIEHS) one finds AC50 and outcome data, which are given here for 21 compounds.

Molecules are shown by their SMILES. “And” between values parts separate entries of the source, which are not always exact repeats. Identical values can stand only once. Results filed as inconclusive are left out. Where a structure was tested more than once in an assay, its records may differ in their call. The source made the active and inactive calls. The calls were made as follows, unless noted: active = hit-call score of the fitted dose curve at least 0.9, where 1 is the maximum; inconclusive = response in the unintended direction; inactive = score below 0.9.

Assay [1] deals with Estrogen receptor beta (Homo sapiens) (UniProt Q92731). Put plainly: OT_ER_ERbERb_1440: Odyssey Thera (OT) 24-hour HEK293T Protein-Complementation Assay for Estrogen Receptor-beta/-beta Homodimer (AID 2283380).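 Also: scored as signal increase over DMSO baseline for both agonists and antagonists.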 An outline of the steps: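 HEK293T cells stably expressing ER beta LBD (aa 310-547) homodimer fragment-complementation reporter, dosed 24 h. Cells formaldehyde-fixed, Draq5-stained; gain in nuclear (agonist) or nuclear plus cytoplasmic (antagonist) fluorescence versus DMSO read by laser scanning cytometry.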

Assay [2] addresses Estrogen receptor (Homo sapiens) (UniProt P03372). The experiment in a line: OT_ERa_GFPERaERE_0480: Odyssey Thera (OT) 8-hour HeLa Transcription Induction Assay for Estrogen Receptor (AID 2283381; active = hit-call score of the fitted dose curve at least 0.9, where 1 is the maximum; inactive = score below 0.9). An outline of the steps:
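Fluorescent reporter signal, imaged by microscopy and scored with image-analysis algorithms, was taken 8 h after chemical dosing of HeLa cells; activity was fitted upward relative to DMSO.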

The target is the same in assay [3]. The experiment in a line: OT_ERa_GFPERaERE_0120: Odyssey Thera (OT) 2-hour HeLa Transcription Induction Assay for Estrogen Receptor (AID 2283382). An outline of the steps:
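HeLa, 384-well, 2 h chemical exposure; GFP reporter induction (ERE), fluorescence microscopy; high content image analysis; positive fitting direction vs DMSO.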

For assay [4], the target named is Bile acid receptor (Homo sapiens) (UniProt Q96RI1). Put plainly: OT_FXR_FXRSRC1_0480: Odyssey Thera (OT) 8-hour HEK293T Protein-Complementation Assay for Farnesoid X receptor/SRC-1 Co-activator (AID 2283383). An outline of the steps: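 Human kidney HEK293T cells carried FXR/SRC-1 fragment-complementation constructs. Compounds were added and incubated 8 h. Reporter reassembly upon receptor–co-activator interaction was then quantified by fluorescence, with curves fitted in the positive direction relative to DMSO.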

The target is the same in assay [5]. The experiment in a line: OT_FXR_FXRSRC1_1440: Odyssey Thera (OT) 24-hour HEK293T Protein-Complementation Assay for Farnesoid X receptor/SRC-1 Co-activator (AID 2283384). An outline of the steps: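 Compounds are applied to human kidney HEK293T cells expressing bait and prey fused to reporter protein fragments; after 24 h, reconstituted reporter fluorescence is measured. Activity is fitted as signal gain over DMSO.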

The target of assay [6] is Retinoic acid receptor RXR-alpha (Homo sapiens) (UniProt P19793). Put plainly: OT_NURR1_NURR1RXRa_0480: Odyssey Thera (OT) 8-hour HEK293T Protein Complementation Assay for Nurr1/retinoid X receptor (RXR) (AID 2283385). An outline of the steps: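 8 h compound exposure, HEK293T; Nurr1/RXRα fragment complementation; fluorescence intensity; positive fitting direction vs DMSO baseline.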

Assay [7] shares this target. Put plainly: OT_NURR1_NURR1RXRa_1440: Odyssey Thera (OT) 24-hour HEK293T Protein Complementation Assay for Nurr1/retinoid X receptor (RXR) (AID 2283386). The method, boiled down: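 Interaction of Nurr1 with RXRα brings fused reporter fragments together in human HEK293T cells, restoring a functional reporter. Fluorescence intensity is measured 24 h after chemical treatment, and values are analysed in the positive direction against DMSO.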

Assay [8] concerns the target Peroxisome proliferator-activated receptor gamma (Homo sapiens) (UniProt P37231). Put plainly: OT_PPARg_PPARgSRC1_0480: Odyssey Thera (OT) 8-hour Protein-Complementation Assay for Peroxisome Proliferator-activated Receptor Gamma / SRC-1 Co-activator (AID 2283387).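 Also: nuclear to cytoplasmic split Venus YFP fluorescence ratio reporting PPARg SRC-1 interaction.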 An outline of the steps: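 Protein-fragment complementation in HEK293T: Venus YFP halves (residues 1-158, 159-239, mutated to IFP1/IFP2) fused to PPARg/SRC-1. 8 h exposure; N/C ratio at 488 nm; DMSO negative control.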

Assay [9] has the same target. The experiment in a line: OT_PPARg_PPARgSRC1_1440: Odyssey Thera (OT) 24-hour Protein-Complementation Assay for Peroxisome Proliferator-activated Receptor Gamma/ SRC-1 Co-activator (AID 2283388).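 Also: nuclear to cytoplasmic ratio of reconstituted Venus YFP fluorescence in fixed imaged cells.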 The method, boiled down:
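Protein-fragment complementation between PPARg and coactivator SRC-1 was measured by fluorescence imaging in transiently transfected HEK293T cells after 24 h treatment. Signal was quantified as N/C ratio in the 488 nm channel, with DMSO as negative control.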

A short description of assay [10]: CEETOX_H295R_11DCORT: CeeTox H295R High-throughput Steroidogenesis Assay for 11-Deoxycortisol (11DCORT) (AID 2283432; active = hit-call score of the fitted dose curve at least 0.9, where 1 is the maximum; inactive = score below 0.9;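 as to AC50: human adrenal H295R cells prestimulated with 10 µM forskolin for 48 h; 11-deoxycortisol secreted into the medium measured by LC-MS/MS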). Particulars: actives raise or lower the signal. An outline of the steps:
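Adrenal carcinoma line H295R, run per OECD 456 with minor changes, was forskolin-stimulated (10 uM, 48 h) before a 48 h chemical exposure at 0.1% DMSO. Secreted 11-deoxycortisol was quantified by HPLC-MS/MS.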

Assay [11] in a line: CEETOX_H295R_OHPREG: CeeTox H295R High-throughput Steroidogenesis Assay for OH-Pregnenolone (OHPREG) (AID 2283434; active = hit-call score of the fitted dose curve at least 0.9, where 1 is the maximum; inactive = score below 0.9). Particulars: actives raise or lower the signal. An outline of the steps: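 H295R cells pre-stimulated 48 h with 10 uM forskolin, then exposed 48 h to chemical in 0.1% DMSO. 17alpha-hydroxypregnenolone in medium quantified by MTBE extraction and HPLC-MS/MS; bidirectional fit versus DMSO, viability checked by MTT.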

Assay [12] deals with mouse Estrogen Receptor alpha (Era), Esr1 (gene 13982) (UniProt P19785). The experiment in a line: NVS_NR_mERa: NovaScreen (NVS) Nuclear Receptor Binding Assay for mouse Estrogen Receptor alpha (Era) (AID 2283378).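 Also: hit means loss of bound radioligand signal relative to DMSO.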 The method, boiled down: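 Extracted mouse Era incubated with tritiated or iodinated radioligand plus test chemical, 18 h. Bound fraction separated on filters, counted by scintillation. DMSO = negative control/baseline; duplicate single-point at 25 uM, then concentration-response follow-up.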

The target of assay [13] is Agonist Androgen Response Element (ARE), AR (gene 367) (UniProt P10275). The experiment in a line: OT_AR_ARELUC_AG_1440: Odyssey Thera (OT) 24-hour CHO-K1 Luciferase Assay for Agonist Androgen Response Element (ARE) (AID 2283379). The method, boiled down: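 CHO-K1 cells carrying an ARE-driven luciferase reporter were exposed to compounds for 24 h. Luminescence was then read after adding a D-luciferin/ATP mix, and activity was scored as a gain in signal over DMSO vehicle.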

Assay [14] addresses human Dopamine Transporter (DAT), SLC6A3 (gene 6531) (UniProt Q01959). The experiment in a line: NVS_TR_hDAT: NovaScreen (NVS) Transporter Assay for human Dopamine Transporter (DAT) (AID 2283374).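 Also: activity means loss of bound radioligand signal relative to DMSO.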 An outline of the steps:
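Cell-free radioligand displacement binding at human DAT, 1 h after dosing, with filtration and scintillation counting. Primary screen in duplicate at 25 uM, actives then in concentration series. Loss of bound signal versus DMSO scored.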

The target of assay [15] is rat Serotonin Transporter (SERT), Slc6a4 (gene 25553) (UniProt P31652). The experiment in a line: NVS_TR_rSERT: NovaScreen (NVS) Transporter Assay for rat Serotonin Transporter (SERT) (AID 2283375). An outline of the steps:
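Filtration-based radiodetection quantified loss of specific radioligand binding in rat forebrain membranes after 1 hour of chemical exposure, relative to DMSO. Chemicals were first tested in duplicate at 25 uM.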

Assay [16] has as its target human Norepinephrine Transporter (NET), SLC6A2 (gene 6530) (UniProt P23975). The experiment in a line: NVS_TR_hNET: NovaScreen (NVS) Transporter Assay for human Norepinephrine Transporter (NET) (AID 2283377).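 Also: displacement of radioligand from human NET seen as loss of scintillation signal.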 An outline of the steps: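 Cell-free radioligand binding using CHO-derived membrane protein expressing human NET, read by filter scintillation counting 1 h after dosing; loss of signal vs DMSO. Initial duplicate screen at 25 uM, actives retested in concentration series.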

Chain of mouse Estrogen Receptor alpha (Era), Esr1 (gene 13982) (P19785 whole entry, looked up): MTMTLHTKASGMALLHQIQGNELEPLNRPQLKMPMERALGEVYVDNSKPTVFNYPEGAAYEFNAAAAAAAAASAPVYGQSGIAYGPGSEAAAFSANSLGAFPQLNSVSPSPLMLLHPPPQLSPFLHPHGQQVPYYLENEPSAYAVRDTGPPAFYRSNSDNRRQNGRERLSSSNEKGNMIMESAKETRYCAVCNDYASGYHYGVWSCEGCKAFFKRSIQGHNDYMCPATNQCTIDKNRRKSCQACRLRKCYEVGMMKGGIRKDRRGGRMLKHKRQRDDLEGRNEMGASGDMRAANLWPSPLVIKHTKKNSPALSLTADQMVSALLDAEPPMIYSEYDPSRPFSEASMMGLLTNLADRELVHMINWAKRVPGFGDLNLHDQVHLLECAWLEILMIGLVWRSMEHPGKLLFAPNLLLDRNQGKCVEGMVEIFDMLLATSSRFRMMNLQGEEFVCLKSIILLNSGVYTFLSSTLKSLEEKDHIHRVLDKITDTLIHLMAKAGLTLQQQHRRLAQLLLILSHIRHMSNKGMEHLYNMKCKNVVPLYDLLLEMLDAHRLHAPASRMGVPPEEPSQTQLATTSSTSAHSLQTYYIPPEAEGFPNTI
Chain of human Dopamine Transporter (DAT), SLC6A3 (gene 6531) (Q01959 whole entry, looked up): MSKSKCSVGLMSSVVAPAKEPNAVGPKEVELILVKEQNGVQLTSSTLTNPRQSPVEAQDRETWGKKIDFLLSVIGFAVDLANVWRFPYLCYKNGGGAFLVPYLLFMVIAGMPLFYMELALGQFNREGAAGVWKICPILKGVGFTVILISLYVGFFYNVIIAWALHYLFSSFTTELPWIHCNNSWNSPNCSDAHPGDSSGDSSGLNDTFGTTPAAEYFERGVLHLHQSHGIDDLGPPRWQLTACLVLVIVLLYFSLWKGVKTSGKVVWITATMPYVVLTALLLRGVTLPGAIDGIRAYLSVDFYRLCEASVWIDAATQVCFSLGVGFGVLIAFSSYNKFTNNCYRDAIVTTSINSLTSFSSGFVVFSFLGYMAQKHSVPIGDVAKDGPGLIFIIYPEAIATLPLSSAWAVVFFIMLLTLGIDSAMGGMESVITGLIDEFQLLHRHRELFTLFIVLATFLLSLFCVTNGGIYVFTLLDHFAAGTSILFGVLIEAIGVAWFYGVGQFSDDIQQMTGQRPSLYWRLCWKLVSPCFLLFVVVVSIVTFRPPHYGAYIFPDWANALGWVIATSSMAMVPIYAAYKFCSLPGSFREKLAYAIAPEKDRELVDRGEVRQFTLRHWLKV
Chain of Estrogen receptor beta (Homo sapiens) (Q92731 whole entry, looked up, the tested form may be a part): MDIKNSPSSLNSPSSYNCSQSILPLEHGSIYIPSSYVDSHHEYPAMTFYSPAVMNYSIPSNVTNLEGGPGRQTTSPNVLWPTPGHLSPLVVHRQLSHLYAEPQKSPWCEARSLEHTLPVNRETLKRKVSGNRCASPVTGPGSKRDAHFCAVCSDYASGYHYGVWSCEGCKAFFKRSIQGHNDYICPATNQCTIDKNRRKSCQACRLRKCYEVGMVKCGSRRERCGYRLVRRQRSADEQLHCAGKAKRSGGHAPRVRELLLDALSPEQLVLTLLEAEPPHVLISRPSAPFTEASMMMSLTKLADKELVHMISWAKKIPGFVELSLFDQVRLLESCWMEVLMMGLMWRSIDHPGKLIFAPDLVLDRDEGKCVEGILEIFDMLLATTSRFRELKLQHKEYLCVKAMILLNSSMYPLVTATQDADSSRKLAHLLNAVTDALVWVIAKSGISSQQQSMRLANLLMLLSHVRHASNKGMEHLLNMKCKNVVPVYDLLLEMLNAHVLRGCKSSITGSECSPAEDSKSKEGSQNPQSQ
Chain of Retinoic acid receptor RXR-alpha (Homo sapiens) (P19793 whole entry, looked up, the tested form may be a part): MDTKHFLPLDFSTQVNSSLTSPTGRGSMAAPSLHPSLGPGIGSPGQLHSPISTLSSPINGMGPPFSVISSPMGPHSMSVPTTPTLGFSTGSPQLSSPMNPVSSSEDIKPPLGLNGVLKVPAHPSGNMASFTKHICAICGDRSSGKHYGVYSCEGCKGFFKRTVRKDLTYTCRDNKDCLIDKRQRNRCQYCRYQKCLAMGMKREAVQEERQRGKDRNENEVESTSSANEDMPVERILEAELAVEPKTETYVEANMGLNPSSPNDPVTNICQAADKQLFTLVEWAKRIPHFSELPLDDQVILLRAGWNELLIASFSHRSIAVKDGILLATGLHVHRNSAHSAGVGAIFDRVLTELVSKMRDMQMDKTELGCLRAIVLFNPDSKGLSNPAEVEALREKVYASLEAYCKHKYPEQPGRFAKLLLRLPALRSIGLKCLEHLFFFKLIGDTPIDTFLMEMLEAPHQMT
Chain of Estrogen receptor (Homo sapiens) (P03372 whole entry, looked up): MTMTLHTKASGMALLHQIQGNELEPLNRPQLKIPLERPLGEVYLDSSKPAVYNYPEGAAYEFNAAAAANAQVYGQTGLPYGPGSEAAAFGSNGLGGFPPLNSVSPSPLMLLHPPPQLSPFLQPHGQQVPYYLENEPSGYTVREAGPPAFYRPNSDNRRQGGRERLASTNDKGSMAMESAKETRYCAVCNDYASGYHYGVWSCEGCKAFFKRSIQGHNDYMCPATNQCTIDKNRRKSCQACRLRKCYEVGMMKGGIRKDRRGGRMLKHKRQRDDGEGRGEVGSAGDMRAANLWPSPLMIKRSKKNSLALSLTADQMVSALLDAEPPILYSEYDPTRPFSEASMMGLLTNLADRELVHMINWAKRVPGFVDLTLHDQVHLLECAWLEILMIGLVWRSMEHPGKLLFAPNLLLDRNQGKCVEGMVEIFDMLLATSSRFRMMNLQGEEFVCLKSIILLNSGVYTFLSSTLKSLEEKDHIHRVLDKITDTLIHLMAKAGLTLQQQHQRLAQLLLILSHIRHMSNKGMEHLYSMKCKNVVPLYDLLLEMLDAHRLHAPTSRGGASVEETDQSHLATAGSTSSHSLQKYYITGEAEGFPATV
Chain of Peroxisome proliferator-activated receptor gamma (Homo sapiens) (P37231 whole entry, looked up, the tested form may be a part): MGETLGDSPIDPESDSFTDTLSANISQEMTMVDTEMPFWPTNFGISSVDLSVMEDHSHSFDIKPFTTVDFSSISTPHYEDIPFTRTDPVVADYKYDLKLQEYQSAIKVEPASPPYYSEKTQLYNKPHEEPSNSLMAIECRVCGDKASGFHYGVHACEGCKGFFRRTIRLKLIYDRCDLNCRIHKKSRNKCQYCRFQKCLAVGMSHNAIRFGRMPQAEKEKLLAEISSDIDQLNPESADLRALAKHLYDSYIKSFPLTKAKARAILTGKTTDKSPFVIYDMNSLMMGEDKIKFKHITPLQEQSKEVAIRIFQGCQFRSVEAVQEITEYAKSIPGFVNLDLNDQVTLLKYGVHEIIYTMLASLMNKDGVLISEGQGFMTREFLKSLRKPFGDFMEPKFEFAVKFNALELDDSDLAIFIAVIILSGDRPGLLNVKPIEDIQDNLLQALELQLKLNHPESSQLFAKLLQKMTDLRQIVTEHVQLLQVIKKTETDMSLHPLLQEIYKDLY
Chain of Bile acid receptor (Homo sapiens) (Q96RI1 whole entry, looked up, the tested form may be a part): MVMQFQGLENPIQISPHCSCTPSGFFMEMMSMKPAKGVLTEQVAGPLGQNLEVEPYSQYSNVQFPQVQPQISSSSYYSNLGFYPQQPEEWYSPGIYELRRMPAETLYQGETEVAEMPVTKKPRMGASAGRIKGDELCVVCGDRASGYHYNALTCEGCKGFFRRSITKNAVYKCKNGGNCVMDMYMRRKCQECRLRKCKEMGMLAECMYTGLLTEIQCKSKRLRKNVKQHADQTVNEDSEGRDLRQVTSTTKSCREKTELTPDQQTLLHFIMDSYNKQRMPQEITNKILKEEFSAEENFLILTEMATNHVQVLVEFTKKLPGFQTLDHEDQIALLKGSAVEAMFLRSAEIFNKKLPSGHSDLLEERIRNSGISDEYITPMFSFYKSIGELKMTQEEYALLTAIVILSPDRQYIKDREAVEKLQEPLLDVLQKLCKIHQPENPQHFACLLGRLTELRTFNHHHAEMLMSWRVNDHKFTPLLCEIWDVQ
Chain of Agonist Androgen Response Element (ARE), AR (gene 367) (P10275 whole entry, looked up): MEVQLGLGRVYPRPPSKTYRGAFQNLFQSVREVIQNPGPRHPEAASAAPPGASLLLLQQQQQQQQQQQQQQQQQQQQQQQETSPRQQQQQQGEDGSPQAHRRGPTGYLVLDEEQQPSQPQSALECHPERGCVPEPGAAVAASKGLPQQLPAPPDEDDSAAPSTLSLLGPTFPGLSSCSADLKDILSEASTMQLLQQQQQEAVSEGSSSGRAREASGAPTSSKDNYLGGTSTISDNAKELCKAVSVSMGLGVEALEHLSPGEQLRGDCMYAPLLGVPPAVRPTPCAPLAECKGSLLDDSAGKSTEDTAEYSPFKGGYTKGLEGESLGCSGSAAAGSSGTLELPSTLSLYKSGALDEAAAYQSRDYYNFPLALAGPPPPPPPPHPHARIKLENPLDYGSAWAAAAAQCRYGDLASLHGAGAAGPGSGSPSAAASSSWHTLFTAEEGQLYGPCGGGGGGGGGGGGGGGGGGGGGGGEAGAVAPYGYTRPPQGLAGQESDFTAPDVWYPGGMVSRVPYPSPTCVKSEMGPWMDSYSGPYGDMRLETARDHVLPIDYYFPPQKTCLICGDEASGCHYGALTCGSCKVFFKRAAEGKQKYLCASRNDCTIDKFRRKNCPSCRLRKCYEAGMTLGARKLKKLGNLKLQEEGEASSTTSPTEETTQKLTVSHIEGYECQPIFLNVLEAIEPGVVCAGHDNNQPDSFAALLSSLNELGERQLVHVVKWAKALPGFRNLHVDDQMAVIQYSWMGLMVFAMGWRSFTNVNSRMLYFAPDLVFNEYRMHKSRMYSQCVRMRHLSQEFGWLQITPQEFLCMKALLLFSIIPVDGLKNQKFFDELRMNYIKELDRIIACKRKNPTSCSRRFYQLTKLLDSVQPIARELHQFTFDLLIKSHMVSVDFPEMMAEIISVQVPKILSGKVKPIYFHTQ

As to `Oc1cccc(O)c1`, the AC50 (as a rule, the midpoint of the concentration-response curve, whichever way the signal moves) was 18 µM (active) in assay [1] and 52.9 µM (active) in assay [2]. The outcome in assay [3], in assay [4], in assay [5], in assay [6], in [7] and in assay [8] was inactive. Further, the compound was classed as inactive in assay [9], in assay [10] and in [11].

`O=C(OCCOCCOC(=O)c1ccccc1)c1ccccc1`: the compound was classed as inactive in assay [3], in [4], in assay [5], in [6], in [8] and in [9].

Regarding `OCCC(F)(F)C(F)(F)C(F)(F)C(F)(F)C(F)(F)C(F)(F)C(F)(F)C(F)(F)F`, the compound was classed as inactive in [12], in assay [1], in [6] and in assay [7]. For the same compound, the AC50 in assay [13] was 21.8 µM (active); in assay [3], 3.54 µM (active).

As to `CCCCCCCC(=O)O`, the compound was classed as inactive in [14], in assay [15], in assay [3], in [6], in assay [7] and in [8]. The compound was classed as inactive in assay [9]. Further, the AC50 was 21.3 µM (active) in assay [1] and 22.1 µM (active) in assay [2].

Regarding `COc1ccc([N+](=O)[O-])cc1N`, the result in assay [1], in assay [3], in assay [4], in assay [5], in assay [6] and in [7] was inactive. In addition, the call in assay [8], in assay [9] and in [11] was inactive. Besides, the AC50 in assay [10] is 50 µM (active).

In the case of `CC(O)C(=O)O` (stereo not drawn), the outcome in [2], in assay [3], in assay [4], in [5] and in assay [7] was inactive.

As to `Oc1cc2ccccc2c2ccccc12`, the outcome in assay [14], in [13], in assay [1], in assay [3], in assay [6] and in [8] was inactive. The call in assay [9] was inactive. The AC50 in [16] is 1.89 µM (active).

For `C[C@@H]1C[C@H]2[C@@H]3CCC4=CC(=O)C=C[C@]4(C)[C@@]3(F)[C@@H](O)C[C@]2(C)[C@@]1(O)C(=O)COP(=O)(O)O`, the compound was called inactive in [12], in assay [1], in assay [3], in [6], in [7] and in assay [8]. Besides, the compound was called inactive in assay [9], in [10] and in assay [11].

As for `CCC(C)(C)C1CCC(O)CC1` (stereo not drawn), the AC50 was 6.46 µM (active) in assay [12]; 16.2 µM (active) and 40.9 µM (active) in assay [2]; 27.5 µM (active) and 24.4 µM (active) in assay [3]. Also, the result in assay [12], in assay [2], in assay [3], in [6], in [7] and in [8] was inactive. Further, the compound was classed as inactive in assay [9].

Turning to `CC(C)(C)c1cccc(C(C)(C)C)c1O`, the call in assay [2], in assay [3], in assay [6], in assay [7], in assay [8] and in assay [9] was inactive. Further, the values for the AC50 in assay [4] and in assay [6] were 78.7 µM (active) and 79.8 µM (active), respectively.

On to `O=C1OC2(c3ccccc31)c1cc(Br)c(O)c(Br)c1Oc1c2cc(Br)c(O)c1Br`, for which the compound was classed as inactive in assay [12], in assay [1], in assay [3], in assay [4], in assay [5] and in assay [6]. The compound was called inactive in assay [7]. The values for the AC50 in [8] and in assay [9] were 74 µM (active) and 73.1 µM (active), respectively.

On to `CC(=O)CC(C)(C)O`, for which the result in [13], in assay [1], in [2], in assay [3], in [4] and in assay [5] was inactive. Also, the call in [7], in assay [8] and in assay [9] was inactive.

Regarding `CC(O)CO` (stereo not drawn), the compound was classed as inactive in assay [3], in assay [4], in [5], in assay [6], in [8] and in assay [9].

For `CCCCCCCCC(=O)O`, the compound was called inactive in assay [1], in [3], in [6], in assay [7], in assay [10] and in [11].

With `c1ccc2c(c1)Cc1ccccc1-2`, the outcome in [1], in assay [3], in assay [4], in assay [6], in assay [7] and in [8] was inactive. In [9], the compound was classed as inactive.

For the compound `CC(C)CCCCCCOC(=O)CCCCC(=O)OCCCCCCC(C)C`, the call in [14], in [3], in assay [4], in [6], in assay [7] and in assay [8] was inactive. In addition, in assay [9], the compound was called inactive.

For `ClC1=C(Cl)C(Cl)(Cl)C(Cl)=C1Cl`, the result in assay [1], in [2], in assay [3], in [8] and in assay [9] was inactive.

Take `CC(C)(C)CC(C)(C)c1ccc(O)c(-n2nc3ccccc3n2)c1`: the compound was called inactive in assay [1], in [2], in [3], in assay [8] and in assay [9]. In addition, the AC50 in assay [4] is 35.7 µM (active); in [5], 34.5 µM (active); in [6] it was 75.6 µM (active) and 79 µM (active); in [7], 30 µM (active) and 84.7 µM (active).

For `COCC(C)O` (stereo not drawn), the AC50 in assay [12] was 11.5 µM (active). The result in assay [3], in assay [7], in [8] and in assay [9] was inactive.

Consider `CCCCOCCO`, for which the compound was classed as inactive in assay [3], in [4], in [5], in [6], in assay [7] and in assay [8]. Moreover, the compound was called inactive in assay [9].

In the case of `CCCCCCC(=O)O`, the result in assay [1], in assay [3], in assay [4], in assay [5], in assay [6] and in assay [7] was inactive.
